Assay results published in the supplement of paper PMC4709259.
Structures can show the parent of a compound that is named as a salt. ± gives the standard deviation.

These molecules were tested on Jurkat (assay: cell count relative to DMSO control (fraction of control); higher = more cells (less growth inhibition)). Details: 48 h.

In order of falling cell count:
1. NS(=O)(=O)c1cc2c(cc1Cl)N=CNS2(=O)=O [Chlorothiazide] (concentration: 25 µM)  1.16 ± 0.082
2. OCCOCCN1CCN(C(c2ccccc2)c2ccc(Cl)cc2)CC1 (configuration not stated) [Hydroxyzine Dihydrochloride] (concentration: 25 µM)  0.968 ± 0.063
3. CCCN(CCC)CCc1cccc2c1CC(=O)N2 [Ropinirole·HCl] (concentration: 25 µM)  0.958 ± 0.1
4. CN(C/C=C/C#CC(C)(C)C)Cc1cccc2ccccc12 [Terbinafine·HCl] (concentration: 25 µM)  0.947 ± 0.08
5. CC1(C)O[C@@H]2C[C@H]3[C@@H]4C[C@H](F)C5=CC(=O)C=C[C@]5(C)[C@H]4[C@@H](O)C[C@]3(C)[C@]2(C(=O)CO)O1 [Flunisolide] (concentration: 2.5 µM)  0.893 ± 0.11
6. CC(CCc1ccccc1)NCC(O)c1ccc(O)c(C(N)=O)c1 (configuration not stated) [Labetalol·HCl] (concentration: 25 µM)  0.821 ± 0.1
7. CC(C)(S)[C@@H](N)C(=O)O [Penicillamine (D-Penicillamine)] (concentration: 25 µM)  0.796 ± 0.074
8. COC(=O)C1=C(C)NC(C)=C(C(=O)OCCN(C)Cc2ccccc2)C1c1cccc([N+](=O)[O-])c1 (configuration not stated) [Nicardipine·HCl] (concentration: 25 µM)  0.568 ± 0.034
9. C[C@@H]1NC(=O)[C@@H](N)CNC(=O)[C@H](C2CCNC(=N)N2)NC(=O)/C(=C/NC(N)=O)NC(=O)[C@H](CNC(=O)CC(N)CCCN)NC1=O.N=C1NCC[C@H]([C@@H]2NC(=O)/C(=C/NC(N)=O)NC(=O)[C@H](CNC(=O)C[C@@H](N)CCCN)NC(=O)[C@H](CO)NC(=O)[C@@H](N)CNC2=O)N1 [Capreomycin Sulfate] (concentration: 25 µM)  0.544 ± 0.14
10. C/C(=C\C(=O)OCCCCCCCCC(=O)O)C[C@@H]1OC[C@H](C[C@@H]2O[C@H]2[C@@H](C)[C@H](C)O)[C@@H](O)[C@H]1O [Mupirocin] (concentration: 25 µM)  0.525 ± 0.18
11. COCCCOc1ccnc(C[S+]([O-])c2nc3ccccc3[nH]2)c1C (configuration not stated) [Rabeprazole·Na] (concentration: 25 µM)  0.523 ± 0.06
12. CNCCC=C1c2ccccc2CCc2ccccc21 [Nortriptyline·HCl] (concentration: 25 µM)  0.498 ± 0.056
